TbREL1 inh = TbREL1 inhibition, primary screen. P86926. TbREL1 RNA ligation, FRET fluorescence. inhibition, % at 9.66 µM. 89,000 compounds, 0.49% hits. AID 1117264;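 active = inhibition above the mean inhibition across all screened compounds plus 3 SD, cut at about 11% in these data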;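 also: 0% = plate median of test wells and 100% = NSC42067 control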
Target sequence (P86926 whole entry, looked up): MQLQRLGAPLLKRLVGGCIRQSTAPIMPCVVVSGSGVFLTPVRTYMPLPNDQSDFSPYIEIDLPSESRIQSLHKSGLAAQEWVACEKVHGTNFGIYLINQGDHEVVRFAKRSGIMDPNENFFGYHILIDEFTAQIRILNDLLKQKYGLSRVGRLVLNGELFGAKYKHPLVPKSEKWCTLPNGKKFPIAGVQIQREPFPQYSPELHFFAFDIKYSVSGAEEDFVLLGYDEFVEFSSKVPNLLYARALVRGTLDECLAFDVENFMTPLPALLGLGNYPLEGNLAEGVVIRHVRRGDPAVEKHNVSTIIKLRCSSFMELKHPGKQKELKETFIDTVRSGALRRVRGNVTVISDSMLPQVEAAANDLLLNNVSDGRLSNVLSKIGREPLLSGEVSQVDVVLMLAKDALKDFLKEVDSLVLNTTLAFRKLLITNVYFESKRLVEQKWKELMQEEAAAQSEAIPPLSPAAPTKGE
TbREL1 confirm = TbREL1 inhibition, confirmation. 390 compounds, 37% hits. TbREL1 RNA ligation, FRET fluorescence. shares compounds with TbREL1 inh. inhibition, % at 9.66 µM;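 active = mean inhibition across replicates above a set limit taken from the earlier primary screen, cut at about 11% in these data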;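 also: 0% = REL1 with substrate and DMSO and 100% = REL1 plus control inhibitor NSC42067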
* = called active by the depositor. This excerpt belongs to a sample that is enriched for hits.

SMILES	TbREL1 inh	others
COC(=O)c1ccc(CN2CC3CC(c4ccccc4)N4CCCC34C2=O)cc1 (centres undefined)	-3
C[C@@H](CN1C2=NC[C@H](Cc3ccccc3)N2C[C@H]1Cc1ccc(O)cc1)NC(=O)CCC1CCCCC1	9
COc1cc(-c2nnc(SCC(=O)NN=Cc3c[nH]c4ccccc34)n2-c2ccccc2)cc(OC)c1OC	0
Cc1ccc(C(=O)n2ccc3ccc(-c4ccc5ccn(Cc6ccccc6)c5c4)cc32)cc1	3
CCCC[C@H]1C2CC(OC(=O)Nc3ccccc3OC)C(C2)[C@H]2CCCCN21 (some centres undefined)	5
CCOC(=O)[C@@]12CCC3=C1N(CCC3)C(=O)[C@H](CC(=O)NCc1ccccc1)C2	-5
CCOC(=O)C1CCN(C(=O)C(CCSC)NC(=O)COc2ccccc2)CC1 (centres undefined)	-6
COc1ccccc1N(Cc1ccccc1)S(=O)(=O)c1cccc(C(=O)Nc2cc(C)ccn2)c1	2
Nn1c(SCC(=O)Nc2cccc(C(F)(F)F)c2)nncc1=O	5
C=CCNCCOCCOc1ccc(C)cc1Br	5
CCCC[C@H](C(=O)N(C)c1cccc(OC)c1)[C@@H](O)c1ccc(Cl)cc1	0
COCCN(C(=O)COC(=O)c1cnc(C)cn1)c1c(N)n(Cc2ccccc2)c(=O)[nH]c1=O	1
CC(=O)CCc1ccc(OCCCCN2CCC(Cc3ccccc3)CC2)cc1	1
COC(=O)C1=C(C)N(Cc2ccccc2)C(=NCc2cc(OC)c(OC)c(OC)c2)N[C@H]1CCc1ccccc1	3
O=C(NCCc1ccccc1Cl)[C@@H]1CCCN1C(=O)[C@@H](NC(=O)N1CCOCC1)c1ccccc1	1
Cc1cccc(NC(=O)Nc2ccccc2C(=O)N2CCCC2)c1	-2
O=C(NCc1ccc(C(=O)N2CCOCC2)cc1)c1cccc(Br)c1	1
O=C1C(=O)c2cccnc2-c2ncccc21	43*	TbREL1 confirm=68*
Cc1nc2c(C)[n+](CC(=O)c3ccccc3)ccc2n1C	2
COc1cc(C(=O)N2CCN(c3ccccc3O)CC2)ccc1OCC(=O)N1CCOCC1	2
Cc1cc(C(=O)Nc2ccc(Cl)c(Cl)c2)n(-c2ccccc2)n1	-3
O=C1CCC[C@H]2Cc3nc4ccccc4cc3C[C@]23CCCN13	-2
CN=c1scc(C)n1/N=C/c1ccc(O)c(O)c1O	28*	TbREL1 confirm=38*
CC(C)(C)CCN1CCC[C@H](NC(=O)COc2ccc(F)c(Cl)c2)C1	-1
O=C(CN1CCCCC1)Nc1ccc(S(=O)(=O)N2CCCCCC2)cc1	-3
SMILES	TbREL1 inh	others
CN(c1ccc(OCC(=O)Nc2ccc3[nH]c(=O)[nH]c3c2)cc1)S(=O)(=O)c1ccc(Cl)cc1	0
CCOC(=O)[C@]12CCCC=C1N(Cc1ccc(OC)cc1)C(=O)[C@@H]2CC(=O)NCc1ccc(OC)c(OC)c1	-3
CCCC[C@H](C(=O)N(CC)c1ccccc1)[C@@H](O)c1ccc(C(C)=O)cc1	4
COC(=O)c1cnn2c(C)c(Cc3cccc(F)c3)c(C)nc12	16*	TbREL1 confirm=2
CC[C@@]1(c2ccc(C)cc2)C(=O)N(C(=O)OC)N1C(=O)OC	1
C=CCn1c(COc2ccccc2)nnc1SCC(=O)Nc1ccc(Oc2ccccc2)cc1	1
Clc1ccc(CN2CCN(N=Cc3cccc(OCc4ccccc4)c3)CC2)cc1	-1
COCCSc1ncccc1-c1nc2ccccc2[nH]1	6
O=C(Cc1c[nH]c2ccccc12)Nc1ccc(Nc2cccnc2)c(-c2ccc(-c3ccccc3)cc2F)c1	4
O=C(CCNC(=O)c1ccc(Cl)cc1)Nc1ncccc1O	19*	TbREL1 confirm=1
CCOC(=O)C1CCN(C(=O)C(C)(C)NC(=O)Nc2ccc(Cl)cc2Cl)CC1	3
C#CCOCCOCCOCCNc1nc(N2CCN(C(=O)[C@H](Cc3ccc(O)cc3)n3cc([C@@H](N)CC(C)C)nn3)CC2)nc(N2CCN(C(=O)[C@H](Cc3cc4ccccc4[nH]3)n3cc([C@@H](N)CC(C)C)nn3)CC2)n1	3
C[C@@H]1CCN(C2CC2)S(=O)(=O)c2ccc(N3CCC[C@@H]3CO)cc2O1	-2
COc1ccc2[nH]c3c(c2c1)CCN[C@]31C(=O)N(c2ccccc2)c2ccccc21	-2
CC(=O)NCCOc1cccc2ccccc12	4
Cc1occc1C(=O)NCc1nc(-c2ccc(Cl)cc2)no1	1
Cc1cc(-c2n[nH]c(=S)n2N=Cc2ccc(O)cc2)n[nH]1	-4
Cc1cc(C)cc(NC(=O)CSc2nc3[nH]c(=O)cc(O)c3s2)c1	-5
O=C(CSc1nnc(-c2ccccc2)n1-c1ccccc1)NN=Cc1ccc(-c2ccccc2)cc1	2
CC1(C)C=C2C(N(CC3CC3)C(=N)N2C(=O)OCc2ccccc2)n2c(=O)n(-c3ccccc3)c(=O)n21 (centres undefined)	5
Cc1ccc(NC(=O)c2cccc(NC(=O)/C=C/c3ccco3)c2)cc1C	-2
Fc1ccc(-c2n[nH]c(=S)n2N=Cc2cccc(OCc3ccccc3)c2)cc1	-4
CN1CCc2nc(SCC(=O)Nc3ccc(OC(F)(F)F)cc3)c(C#N)c(-c3cccs3)c2C1	13*	TbREL1 confirm=4
O=S(=O)(c1cccs1)N1CCN(c2ccc(F)cc2)CC1	0
O=C(c1sc2cc([N+](=O)[O-])ccc2c1Cl)N1CCCCC1	0
SMILES	TbREL1 inh	others
CC(C)C[C@H](NC1(C(=O)NC2CCCCC2)CCCCC1)C(=O)NCC(c1ccccc1)c1ccccc1	-1
O=C1c2cc([N+](=O)[O-])ccc2-c2ncccc21	1
Cc1ccc(C(C)C)c(OCCNS(C)(=O)=O)c1	-2
O=C(NC1CCCCN(Cc2ccc(Cl)cc2)C1=O)c1ccc(COc2ccccc2)cc1 (centres undefined)	12*	TbREL1 confirm=-2
CN(CC(=O)Nc1cccc(F)c1)CC(=O)Nc1cccc2ccccc12	-1
COc1ccc(/C=N/NC(=O)c2cccc(NC(=O)c3ccccc3Cl)c2)cc1	2
COc1cc(CN(CCN(C)C)Cc2ccccc2)ccc1OCc1ccccc1	16*	TbREL1 confirm=12*
Cc1ccc(O)c(NC(=O)c2cccc(S(=O)(=O)N3CCCCC3)c2)c1	-4
CCOC(=O)[C@]12CCCC3=C1N(CCC3)C(=O)[C@@H](CC(=O)N1CCN(C(=O)c3ccco3)CC1)C2	9
O=C1NC(=NCc2ccccc2)S/C1=C\c1ccccc1	0
Cc1ccsc1-c1nc(C(N)=O)c2[nH]c(=O)n(-c3ccc(Cl)cc3)c2n1	27*	TbREL1 confirm=0
FC(F)(F)c1cccc(Cn2ccc3ccc(-c4ccc5ccn(Cc6cccc(C(F)(F)F)c6)c5c4)cc32)c1	0
O=C(CN1CCN(Cc2ccccc2Cl)CC1)N/N=C\c1ccccc1F	-3
CCOc1ccc(S(=O)(=O)N(C)c2ccc(OCC(=O)Nc3ccc4[nH]c(=O)[nH]c4c3)cc2)cc1	11*	TbREL1 confirm=3
COc1ccccc1CCC(=O)OCC(=O)NC1CC1	34*	TbREL1 confirm=5
COc1cccc(NC(=O)CSc2cccc[n+]2[O-])c1	2
CC(C)c1cc(C(=O)O)c2ccccc2n1	13*	TbREL1 confirm=9
O=C(c1ccc(-c2ccc([N+](=O)[O-])cc2)o1)N1CCCCCCC1	-2
Cc1nc(S/C(=C/c2ccc(-c3ccc(C(=O)O)cc3)o2)C(=O)O)n[nH]1	21*	TbREL1 confirm=17*
O=C(O)c1cc(N2C(=O)C=CC2=O)cc(N2C(=O)C=CC2=O)c1	85*	TbREL1 confirm=30*

Screens (PubChem BioAssay)
